From the supplement of paper PMC6555819

How the values were obtained:
Assay in all cases: PBM binding z-score (relative to random genomic background probes); higher = stronger binding; sequences stand for … in GC…GCGATTGACAGCGTAGAATGAAGG
[1] = test system: FXR:RXRa (NR concentration 270 nM, RXRa partner concentration 90 nM)
Outline: (§1)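 For binding z-scores, the reference was random background probes on custom Agilent 4×180K protein-binding microarrays. These arrays were incubated 1 h with ligand-free nuclear receptor dimers in PBS pH 7.4, 2% milk, 0.02% Triton X-100, 1 mM DTT, 0.2 mg/mL BSA and 0.4 mg/ml salmon testes DNA. Fluorescence was scanned after antibody detection of each partner (one per run) and regression-normalized.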

[2] = test system: LXRa:RXRa (NR concentration 270 nM, RXRa partner concentration 90 nM)
Outline: as §1

[3] = test system: LXRa homodimer (NR concentration 270 nM)
Outline: as §1

[4] = test system: LXRb:RXRa (NR concentration 270 nM, RXRa partner concentration 90 nM)
Outline: as §1

[5] = test system: LXRb homodimer (NR concentration 270 nM)
Outline: as §1

[6] = test system: PPARa:RXRa (NR concentration 270 nM, RXRa partner concentration 90 nM)
Outline: as §1

[7] = test system: PPARg:RXRa (NR concentration 180 nM, RXRa partner concentration 90 nM)
Outline: as §1

[8] = test system: PPARg:RXRa 270nM:90nM, anti-RXR (NR concentration 270 nM, RXRa partner concentration 90 nM)
Outline: as §1

[9] = test system: PPARg:RXRa 30nM:10nM, anti-RXR (NR concentration 30 nM, RXRa partner concentration 10 nM)
Outline: as §1

[10] = test system: PPARg:RXRa 90nM:30nM, anti-RXR (NR concentration 90 nM, RXRa partner concentration 30 nM)
Outline: as §1

Sequence | PBM binding z-score [1] | PBM binding z-score [2] | PBM binding z-score [3] | PBM binding z-score [4] | PBM binding z-score [5] | PBM binding z-score [6] | PBM binding z-score [7] | PBM binding z-score [8] | PBM binding z-score [9] | PBM binding z-score [10]
GCTAGCAGGCCATTTGGGTCCCTCAATGACGGGC | -0.228 | -0.686 | -0.879 | -1.21 | -1.22 | -0.512 | -0.133 | -0.261 | -0.743 | -0.708
TCAGACCGGTGAAGGTAACTCAGGTACGCAGTCG | 0.557 | 1.33 | -0.308 | 0.535 | -0.714 | 0.614 | 0.21 | 1.47 | 3.08 | 2.23
AGTCAAATTTCAGGACGAGGTAACGTAAAGCACG | 0.0503 | -0.145 | 0.0565 | 0.0191 | -0.153 | -0.229 | 0.688 | -0.178 | -0.0529 | -0.261
TCTGCTAGGTCAGTTGGCCAGCTAACGAGCTGCC | 0.857 | 0.327 | -0.78 | -0.127 | -0.163 | 1.2 | -0.0379 | 1.3 | 0.758 | 1.1
TTTATTAGTTGAAGGGCAACCGACGAGTCCGTTT | 0.831 | 0.834 | 0.746 | 0.739 | 0.614 | 0.899 | 0.644 | 1.71 | 1.09 | 1.95
CCTTACGGGTCACGAGGTTACAGCACGACGAGCG | 7.17 | 4.8 | 0.542 | 4.17 | 0.337 | 6.14 | 7.89 | 6.86 | 3.81 | 5.93
ACTCGGACGACAAAGGTCAGAGCTACGCCAGTGA | 3.61 | 4.04 | 1.27 | 3.23 | 0.325 | 4.37 | 4.45 | 5.09 | 2.65 | 4.51
TCAGGCAGGTGAAGGTAACTCAGGTACGCAGTCG | 0.263 | 1.12 | -0.208 | 0.558 | -0.936 | 0.851 | 0.226 | 1.2 | 2.13 | 1.73
CTCGAAAGGTCGTGCTCAGGTGTGTATACCAAAC | 5.43 | 3.78 | 0.295 | 3.62 | 0.401 | 4.72 | 2.43 | 3.56 | 1.06 | 2.46
CTACCAAGGTGAACAAGGTCGTTGACTACTATTC | 1.83 | 1.79 | 0.0971 | 1.79 | -0.0485 | 2.65 | 1.41 | 1.68 | 0.448 | 0.985
CGTCCAAGCTCAATGCTAGGTCAGTGAAAGCATT | -0.232 | -0.0286 | 0.428 | -0.0522 | -0.887 | 0.167 | -0.576 | -0.605 | -0.752 | -0.627
GGAACGAAGGCAAGTTGATAGCAGAGTTTGATGG | -0.951 | -0.918 | -0.858 | -1.13 | -1.2 | -0.649 | 0.469 | -0.479 | -0.377 | -0.674
TAGCCTAGGTCGTGGGCCAGTATACCACGCGAAC | 0.0973 | 0.0379 | -0.669 | 0.0173 | -0.88 | 0.972 | 0.333 | 0.511 | -0.615 | -0.0658
CAGCCTAGGTCAGGGCAAGTATAGGAGGAACGTT | 2.01 | 1.35 | -0.33 | 0.587 | -1.01 | 2.23 | 1.32 | 1.24 | -0.349 | 0.306
CCTGCTAGGTGATGGTCAGCTAATCTACAGTATG | -0.61 | -0.646 | -0.557 | -0.682 | -0.584 | -0.449 | -0.12 | -0.449 | -0.178 | -0.369
TGAATGAGGTTATAATATCAGGGAACGTTGCAAA | 1.4 | 1.31 | 0.0955 | 1.38 | 0.0343 | 2.68 | 1.29 | 1.62 | 0.724 | 1.25
ACAGACAGGTGAGTGAAGGTAACTGAGCTGGACG | 0.439 | -0.0639 | -0.513 | -0.288 | -0.405 | 0.393 | 0.534 | 0.106 | -0.146 | -0.11
AGAACGAGGGCAATGAGTTGATAGCTCGGGTGGC | 0.0898 | -0.196 | -0.745 | -0.286 | -0.548 | 1.23 | 1.03 | 0.695 | -0.213 | 0.434
CGTCCAAGGTCAAAGGTCAGTGATGAGATGACGG | 8.34 | 6.88 | 3.97 | 6.55 | 2.01 | 7.15 | 10.7 | 8.75 | 8.43 | 9.31

Sequence | PBM binding z-score [1] | PBM binding z-score [2] | PBM binding z-score [3] | PBM binding z-score [4] | PBM binding z-score [5] | PBM binding z-score [6] | PBM binding z-score [7] | PBM binding z-score [8] | PBM binding z-score [9] | PBM binding z-score [10]
AGAACGCGGGCAATGAGTTGATAGCACGGGTGGC | -0.43 | -0.534 | -0.756 | -1.26 | -1.21 | -0.548 | 0.71 | -0.504 | -0.182 | -0.404
ATCTCTAGGTTACCAAGTTCAGTGAATGCCGAAC | 0.872 | 1.95 | 1.86 | 1.47 | 1.16 | 2.15 | 1.82 | 1.97 | 0.559 | 0.955
TGAATGAGGTTAAAGATCAGGGACCGTGGCGTCG | 2.75 | 2.5 | -0.345 | 1.45 | 0.253 | 4.71 | 5.75 | 6.16 | 5.21 | 6.9
CGTCCAAGGTCAGCAGGTCAGTGCAAGCGACGTG | 5.87 | 3.79 | 0.73 | 2.8 | -0.131 | 4.86 | 4.09 | 4.53 | 1.16 | 2.98
CCTTACGGGTCACTGACAGGTTATAGCATTTGGA | 5.52 | 4.15 | 0.472 | 3.5 | 0.111 | 5.06 | 4.48 | 4.67 | 1.53 | 3.39
CCTGGGAGGACAACAGGAGGTCAGAGCTGCCAGA | 1.53 | 2.1 | 2.07 | 1.57 | -0.371 | 2.15 | 0.479 | 0.597 | -0.563 | 0.161
TCTTGTAGGTCAGCAGGTTAAGAAAGCTGGCCAA | 3.31 | 2.55 | 0.186 | 2.16 | 0.418 | 4.35 | 6.77 | 5.91 | 4.19 | 5.71
GCCGCTAGGTCAGGTTGGTCAGCTAACGGGTACG | 1.23 | 0.593 | -0.167 | 0.545 | -0.194 | 1.41 | 0.278 | 0.955 | -0.607 | 0.0187
GCGACGGGGGCATCAGCAGGTTACCATAACTTAA | 2.95 | 3.18 | 0.557 | 5.21 | 8.02 | 4.19 | 2.48 | 3.35 | 1.55 | 2.59
AGAACGAGGGCAATGAGTTGATCGCACGGGTGGC | 0.0662 | 0.0988 | -0.712 | -0.452 | -0.58 | 1.33 | 1.16 | 0.618 | -0.283 | 0.0795
ACTATTAGTTGAGACGAGAGCAACCGATAGGTTG | -0.0812 | -0.233 | -0.161 | -0.216 | 0.14 | -0.533 | 0.493 | -0.133 | 0.37 | 0.081
TCATGTAGATCAATAGAGGTTAAGAAAGTGCGCT | 1.01 | 3.41 | 0.701 | 1.95 | 0.112 | 1.83 | 0.225 | 1.59 | 3.1 | 1.96
CTACCAAGGTGAACAAGGTCGTTGGTTACTATTC | 1.39 | 1.4 | 0.281 | 1.71 | -0.365 | 2.45 | 0.875 | 1.37 | -0.194 | 0.758
TAGCCGAGGTCATTGGGCCAGTATAGTACGCATC | 7.32 | 5.83 | 2.5 | 5.28 | 1.76 | 6.2 | 6.77 | 6.15 | 3.26 | 5.02
ACTCGCAGGCCAAGTTTGGGTCACTCAAACAAAG | 0.277 | 0.222 | -0.578 | 0.571 | -0.644 | 1.39 | -0.313 | 0.179 | -0.845 | -0.263
TCTTGTAGATCAATAGACGTTAAGAAAGTGCGCT | 0.594 | 0.28 | -0.214 | 0.165 | 0.106 | 0.212 | -0.0755 | 1.51 | 2.76 | 2.26
GCGACTGGGGCATCAGCAGGATACCATAACTTAA | -0.587 | -0.962 | -0.678 | -0.508 | -0.969 | 0.0763 | 0.883 | 0.422 | -0.491 | -0.212
CGTCCAAGGTCAAGATCAGTGAAAGAGACTCGAA | 6.95 | 4.97 | 0.248 | 3.85 | 0.6 | 5.63 | 4.78 | 5.2 | 1.46 | 3.58
AGAACGAGGGCACGCTGAGTTGATTGCAGAGTAG | 0.793 | 0.4 | -0.818 | -0.114 | -1.35 | 1.94 | 1.71 | 1.83 | 0.402 | 1.15
